# Compound activity as filed in PubChem.
# MITF primary: MITF inhibitors, primary screen, biochemical, AlphaScreen, human. AlphaScreen MITF homodimerization, bead proximity signal. hit rate 0.91% among 650,000. Microphthalmia-associated transcription factor (Homo sapiens), O75030. inhibition, % at 2.6 µM; in the data active = inhibition above about 50%;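 also: 0% = vehicle wells with protein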
# Target sequence (O75030 whole entry, looked up): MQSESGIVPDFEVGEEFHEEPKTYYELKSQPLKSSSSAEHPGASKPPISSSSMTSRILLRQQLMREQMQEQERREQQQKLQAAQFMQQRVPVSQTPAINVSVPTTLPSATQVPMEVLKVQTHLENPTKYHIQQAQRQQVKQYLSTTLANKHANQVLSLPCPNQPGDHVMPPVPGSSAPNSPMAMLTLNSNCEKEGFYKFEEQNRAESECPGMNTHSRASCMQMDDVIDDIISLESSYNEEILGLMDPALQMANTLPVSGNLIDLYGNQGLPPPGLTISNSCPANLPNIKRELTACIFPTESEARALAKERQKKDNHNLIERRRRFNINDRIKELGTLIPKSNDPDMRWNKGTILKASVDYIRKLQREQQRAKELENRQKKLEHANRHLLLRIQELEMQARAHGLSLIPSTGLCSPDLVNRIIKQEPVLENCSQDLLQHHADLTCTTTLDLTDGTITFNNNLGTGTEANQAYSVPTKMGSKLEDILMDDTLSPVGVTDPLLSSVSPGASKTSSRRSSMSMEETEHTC
# TEAD-YAP block: TEAD-YAP interaction inhibition, primary screen, TEAD-YAP interaction inhibitor project, luminescence, HEK-TIYL cells; hit rate 1.4% among 640,000; TEAD-Gal4/YAP UAS-luciferase luminescence; inhibition, % at 9.12 µM; in the data active = inhibition above about 32%;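 also: 0% = median of test compound wells and 100% = reference inhibitor wells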
# GPR151 ag: activators of human GPR151, primary screen, cell-based, PathHunter beta-arrestin, luminescence; G-protein coupled receptor 151 (Homo sapiens), Q8TDV0; PathHunter beta-arrestin GPR151 cells; activation, % at 11.2 µM; hit rate 1% among 650,000; in the data active = activation above about 4.9%;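 also: 0% = median of compound wells and 100% = cells with positive control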
# FBW7 activator: FBW7 E3 ligase activators, primary screen, biochemical, AlphaScreen, human. F-box/WD repeat-containing protein 7 (Homo sapiens), Q969H0. AlphaScreen FBW7–phospho-cyclin E peptide binding, activator screen. normalized activity (activation), % at 26.1 µM. hit rate 0.13% among 650,000. AID 1259310, 2017; in the data active = normalized activity above about 1.9%;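 also: purified mutant Fbw7 with reduced substrate affinity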
# GPR151 confirm: GPR151 activators, triplicate retest, confirmation, cell-based, PathHunter beta-arrestin, luminescence; shares compounds with GPR151 ag; GPR151 PathHunter beta-arrestin cells, 90 min; % of EA-reagent control over plate median; activation, % at 11.2 µM; 6,700 tested, under 10 active; AID 1508609, 2020;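 active = mean percent activation across replicates above the confirmation screen cutoff of 4.91%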
# GPR119 counter: GPR119 activators in beta-arrestin cells, counter-screen for GPR151 activator project, cell-based, PathHunter beta-arrestin, luminescence, triplicate; shares compounds with GPR151 ag; 90 min; 0 = compound-well median, 100 = enzyme-acceptor control; activation, % at 11.2 µM; hit rate 0.3% among 6,700;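 active = mean percent activation in the counterscreen above 29.09%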;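 also: counterscreen on off-target GPR119 to flag nonselective hits from the GPR151 activator screen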
# Starred values were filed as active, the others as inactive; . = not tested or not shown. Sampled rows, rich in hits. Any-hit rate of the full collection: about 3.5%.
SMILES,MITF primary,TEAD-YAP block,GPR151 ag,FBW7 activator,GPR151 confirm,GPR119 counter
CCOc1cccc(CN2CCC(C(=O)NC(C)c3ccccc3)CC2)c1O (stereo not drawn),0,1,5.6*,0,0,6
Cc1cc(C(F)(F)F)nc2snc(Br)c12,8,2,5.2*,0,-1,-9
O=C1CCC([N+](=O)[O-])C(c2cccs2)N1 (stereo not drawn),-5,4,0,0,.,.
COc1cc(-c2cn3c(NC(=O)c4cccs4)c(C)nc3cn2)cc(OC)c1OC,-6,-5,5.3*,0,1,11
COc1ccc(S(=O)(=O)Nc2ccc3oc4c(c3c2)CCCC4)cc1[N+](=O)[O-],-4,10,6.4*,0,0,1
COc1ccc(C(=O)c2oc3ccccc3c2NC(=O)COc2ccc(C)cc2)cc1,5,8,-1,0,.,.
Cn1c(=O)c2cc(C(=O)N3CCC4(CC3)OCCO4)sc2c2ccccc21,-1,-3,-1,0,.,.
O=C(NCC1CCCN1S(=O)(=O)c1ccccc1)C(=O)NC1CCCCC1 (stereo not drawn),-9,-7,21*,0,0,-7
CCC(C)(C)C1CCc2c(sc(NC(=O)c3cnccn3)c2C#N)C1 (stereo not drawn),-12,-8,0,0,.,.
O=C1NC(=Nc2ccc(F)cc2)S/C1=C\c1ccco1,21,-10,1,0,.,.
CC(=O)N(C)c1ccccc1NC(=O)CCl,-12,-9,8.7*,0,0,4
CCOC(=O)c1oc2c(C)c(O)ccc2c(=O)c1-c1nncn1-c1ccccc1,3,2,-1,0,.,.
Cc1cccc(OCC(O)CN2CCCCCC2)c1C (stereo not drawn),1,4,9.8*,0,0,-2
CC[C@@H]1NC(=O)[C@H]2CN(C(=O)c3cccc(Cl)c3)CCN2C1=O,6,-2,13*,0,1,10
CCOC(=O)c1c(NC(=O)c2ccccc2F)sc(C(=O)Nc2ccccc2C)c1C,3,-5,7.9*,0,1,13
CCc1ccccc1NC(=O)CCCC(=O)OCC(=O)c1ccc([N+](=O)[O-])cc1,7,-5,5.5*,0,1,-6
O=C(NCCc1nc2ccccc2[nH]1)c1cccc(Cl)c1,0,-4,1,0,.,.
Cc1ncn(-c2ccc(Nc3nccc(-c4cc(C#N)cc(N5CCCC5)c4)n3)cc2)n1,2,-6,-1,0,.,.
COc1ccc(C(=O)CC2(O)C(=O)N(C(C)C)c3ccccc32)cc1 (stereo not drawn),-17,-4,12*,0,0,-9
CC(=O)c1ccc(C(=O)Nc2ccccc2-c2nc3ccccc3[nH]2)cc1,-12,-1,1,0,.,.
Cc1cccc(Cn2c(SCC(C)C)nc3c2c(=O)[nH]c(=O)n3C)c1,19,2,5.2*,1,0,1
COc1ccc(-c2nc(C)c(CCNC(=O)c3cccc(OC)c3)s2)cc1,1,-14,1,0,.,.
O=C(NCCCN=C1NS(=O)(=O)c2ccccc21)c1cccc2ccccc12,19,17,0,0,.,.
CCOc1cccc(C(=O)Nc2cc(C(=O)OC)cc(C(=O)OC)c2)c1,-11,0,1,0,.,.
CC(=O)c1ccc(Cc2cnc(N)s2)cc1,5,8,8.9*,0,-1,6
CN(CC(=O)N1CCC(Cc2ccccc2)CC1)S(=O)(=O)c1ccc2ccccc2c1,5,-10,5.7*,0,0,-3
COCCN(C(=O)Cc1ccc(F)cc1)C1CCN(Cc2ccncc2)CC1,8,2,6.6*,0,-1,-14
